High-throughput results (PubChem)
These entries were drawn from the full list.
aSyn UTR act – Activators working through SNCA 5'UTR binding (MLPCN) | activity score, % (tested at 7.5 µM), hits read low | alpha-synuclein 5'UTR reporter, activators screen | AID 1814 | actives 7.1% (n = 300,000); in the data active = activity score below about -60%
* marks the source's active call; other numbers are inactive results.

SMILES	aSyn UTR act
COC(=O)c1sc(-c2ccc(Cl)cc2)cc1N	-101.1*
CCOC(=O)c1ccc(NS(=O)C23CC4CC(CC(C4)C2)C3)cc1 (stereo unspecified)	-109.9*
Cc1ccc(-c2nn(-c3ccccc3)cc2CO)cc1	-103.6*
CCC(=O)Nc1cccc(-c2cn3ccccc3n2)c1	-89.3*
Cc1ccc(CNc2ccc3c(c2)ncn3C(C)(C)C)cc1	-97.4*
NS(=O)(=O)c1ccc(N/C=C/C(=O)c2ccc(Br)cc2)cc1	-108.1*
O=C(/C=C/c1cccs1)NCc1ccccc1	-109.5*
Nc1nc2ccccc2n1/N=C/c1ccc([N+](=O)[O-])s1	83.4
CCCCOC(=O)Nc1ccc(N(C)C)cc1	-161.8*
N#CCC(=O)N/N=C/c1cn(Cc2ccc(Cl)c(Cl)c2)c2ccccc12	61.2
CC(C)CNC(=O)COCc1cc(-c2ccc3c(c2)OCO3)on1	-76.9*
Cc1cc(=O)[nH]c(SCCOc2ccc3c(c2)CCC3)n1	-107.5*
COc1ccc(/C=C/C(=O)c2ccc(NC3=NCCCS3)cc2)cc1OC	-99.3*
Cc1ncoc1C(=O)Nc1ccc2c(c1)OCCO2	-63.4*
c1ccc(-c2nc3ccccc3[nH]2)cc1	-138.4*
CC(C)N1C(=O)CN(C2CCCCCC2)C(=O)C1c1ccccc1F (stereo unspecified)	-140.3*
O=c1c(-c2ccc(Cl)cc2)cnc2n1CCS2	-83.5*
O=C(Nc1cccnc1)c1cn(-c2ccccc2)nc1-c1cccs1	-83.9*
CC(=O)n1nc(-c2ccccc2)nc1NCc1ccc(N(C)C)cc1	-131.5*
CC(C)(C)c1ccc(-c2nnc(NC(=O)c3ccccc3)s2)cc1	-162.9*
COCCSc1nnc(NC(=O)c2ccc3c(c2)OCO3)s1	-118.2*
Cc1nc2ccc(-c3nc4ccccc4o3)cc2[nH]1	-73.4*
Cc1ccc2nc(NC(=O)Cc3cccs3)sc2c1	-165.9*
CCc1ccc2nc(NC(=O)CCCc3cccs3)sc2c1	-81.2*
O=C(Nc1ccc(N2CCCCC2)cc1)c1ccc2ccccc2n1	-173.5*
SMILES	aSyn UTR act
O=C(COc1ccc2ccccc2c1)N1CCCC1	-68.1*
CC(=O)Nc1cccc(-c2nc3ccc(NC(C)=O)cc3s2)c1	-133.1*
CCCCOc1ccc(C(=S)N2CCC(C(N)=O)CC2)cc1	-85.9*
Cc1cccc(N/N=C/c2ccc(C)s2)c1	-180.0*
CCCc1cc(N2CCOCC2)n2ncc(-c3ccccc3)c2n1	-66.5*
Cc1ccc(NS(=O)(=O)c2ccc(-c3cnc(C4CC4)o3)cc2)c(C)c1	76.8
Cn1cccc1C(=O)OCc1cc(Cl)cc2c1OCOC2	-80.4*
Cc1cc(N/N=C/c2ccccc2[N+](=O)[O-])nc(-n2nc(C)cc2C)n1	56.9
CCOc1ccc(-c2nnc(NC(=O)c3ccc(OCC(C)C)c(OC)c3)o2)cc1	58.5
O=S(=O)(c1ccc(Nc2ccc(-c3ccc4c(c3)OCCO4)nn2)cc1)N1CCCC1	-120.8*
COc1ccc(/C(N)=N/OC(=O)COc2ccccc2Cl)cc1	-141.5*
COc1cc(/C=N/N=C(\N)c2nonc2N)ccc1O	-78.1*
COc1ccc(NC(=O)CSc2nc(SC)ns2)cc1	-145.2*
CS/C(N)=N/N=C/c1ccc2c(c1)OCO2	-119.4*
Cn1c(C(=O)NCc2ccccn2)cc2c(=O)n3ccccc3nc21	-88.6*
COc1cccc2sc(N(CCCN(C)C)C(=O)c3ccc(S(=O)(=O)N4CCc5ccccc5C4)cc3)nc12	94.2
COc1ccc(C=Nc2cccnc2N)cc1	-67.2*
CCCS(=O)(=O)c1nc(S(=O)(=O)c2ccc(C)cc2)c(N2CCOCC2)s1	-61.8*
O=C(Nc1ccc2nn(-c3ccc(F)cc3)nc2c1)c1cccnc1	-93.6*
CC(C)Cc1nnc(NC(=O)c2ccc([N+](=O)[O-])cc2)s1	-95.0*
Cc1ccc(/C=N/n2c(C)nc3ccccc3c2=O)s1	-89.9*
CC1CCN(CCc2nc3cc(NC(=O)Nc4ccccc4)ccc3n2C)CC1	-84.1*
CCS(=O)(=O)c1ccc2oc(Nc3cccc(OC)c3)nc2c1	-144.9*
O=[N+]([O-])c1cccc(-c2nc3ccc([N+](=O)[O-])cc3[nH]2)c1	-142.3*
CC(=O)Cn1nnc2sc(-c3ccccc3)cc2c1=O	-90.2*
SMILES	aSyn UTR act
COc1cc(SC)ccc1C(=O)Nc1ccon1	-108.9*
O=C(Nc1ccc(C#Cc2ccccc2)cc1)C1CC1	-113.4*
COC(=O)Cc1c(OC)ccn(CCc2c[nH]c3ccccc23)c1=O	-149.3*
O=C(Nc1ccc([N+](=O)[O-])cc1)c1ccccc1F	-154.4*
C/C(=N\NC(N)=S)C1=CCC2C3CC[C@H]4CC(O)CC[C@]4(C)C3CC[C@]12C (stereo partly specified)	-94.6*
CCN(C(=O)CN1C(=O)S/C(=C\C=C\c2ccccc2)C1=O)C1CCS(=O)(=O)C1 (stereo unspecified)	-117.6*
Oc1ccccc1C=Nc1ccccc1-c1nc2ccccc2[nH]1	-123.0*
Cc1sc(NC(=O)c2cccs2)c(C(N)=O)c1C	-254.8*
Cn1c(C(=O)Nc2ccc3c(c2)OCO3)cc2sccc21	-244.7*
Cc1cc(=O)[nH]c(N/N=C/c2sccc2C)n1	-90.4*
CN(c1ccc(O)cc1)S(=O)(=O)c1ccc2ccccc2c1	-111.3*
CC(C)(C)c1ccc(-c2noc(CCC(=O)NCc3ccco3)n2)cc1	77.3
CC(C)c1ccc(N(C(=O)c2cc3ccccc3oc2=O)C2C=CS(=O)(=O)C2)cc1 (stereo unspecified)	-122.5*
Cc1ccc(C(=O)Nc2cccc(C(=O)NCc3ccco3)c2)cc1	-71.6*
Oc1c(N=NC(=S)Nc2ccccc2F)c2ccccc2n1Cc1ccccc1F	86.8
COc1cc(OC)cc(C(=O)Nc2ccc(NC(=O)c3ccco3)c(C)c2)c1	-123.5*
COCCNC(=O)CSc1nc(-c2ccccc2)cs1	-72.5*
COc1ccc(OC)c(N/C(C)=C/C(=O)c2ccccc2)c1	-112.7*
O=C(Nc1cccc(OC(=O)c2ccc(Br)o2)c1)c1ccccc1	-65.8*
Cc1ccc(N/N=C(\C#N)C(=N)N2CCCCC2)cc1	-91.2*
O=C(CSc1ccc(-c2ccccc2)nn1)c1cccs1	-94.3*
O=C(OCc1nnc(-c2ccccc2)o1)c1ccc2c(c1)OCCO2	-62.1*
CCOC(=O)c1sc(NC(=O)Nc2ccc(Cl)cc2)cc1C	-135.1*
Cc1cccc(C(=O)NC(C(=O)Nc2nc(-c3ccccn3)cs2)C(C)C)c1 (stereo unspecified)	81.4
O=c1c2cc(-c3ccccc3)sc2ncn1-n1cccc1	-254.8*
SMILES	aSyn UTR act
O=C(Cc1ccccc1F)Nc1nc(-c2cccs2)cs1	-77.8*
Brc1ccc(-c2nc(N/N=C/c3cccnc3)c3ccccc3n2)cc1	-92.3*
CCn1c(O)c(N=NC(=O)c2cccs2)c2ccccc21	-67.3*
CCOc1ccccc1C(=O)Nc1nnc(CC)s1	-93.0*
COc1ccc(C(=O)/C=C2/C(=O)Nc3ccccc32)cc1	-98.9*
COc1cccc(C(=O)Nc2nc3c(s2)CN(C)CC3)c1	-85.0*
COc1cccc(NC(=O)CN(C)C(=O)C2CCN(C(=O)c3ccccc3C)CC2)c1	-96.8*
CCc1ccc(NC(=O)c2cnc(SC)nc2C)cc1	-92.8*
Cc1nc2cc(NC(=O)Nc3nccs3)ccc2n1C	-99.3*
CCOC(=O)c1ccc(CSc2nnc(-c3ccncc3)n2N)cc1	-63.2*
COc1ccccc1Nc1ncc(-c2cccs2)s1	-176.6*
C/C(CC(=O)Nc1cccc2c1CCCC2)=N\NC(=O)c1ccccc1N	-109.8*
